The results in this text go back to PubChem BioAssay (NCATS).

Results filed as inconclusive are left out. This is one part of the list. Calls of active or inactive are those of the source. Unless noted, the call rests on the fitted dose curve; in most records, active means well fitted curve in the direction sought with a large enough effect; inconclusive means small, poorly fitted or top-dose-only effect, or another doubt; inactive means no such curve, though single readings can be large; an effect the other way counts as inactive or inconclusive.

The target in experiment [1] is Dual specificity protein kinase CLK4 (Homo sapiens) (UniProt Q9HAZ1). Kind of experiment: qHTS Assay for Inhibitors of CDC-like Kinase 4 (Kinase-Glo Assay) (AID 1770). Further: on the % scale 0 is the no-effect control and ±100 the full control effect; nearly all actives have a fitted effect of over 65% in size. In outline: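 Recombinant human Clk4 (25 nM) phosphorylated RS repeat peptide (100 uM) with 1 uM ATP in Tris pH 7.5/MgCl2/EGTA/DTT/Triton buffer for 4.5 h at room temperature. Residual ATP was quantified by Kinase-Glo luciferase luminescence.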

The target is the same in experiment [2]. Kind of experiment: qHTS Assay for Inhibitors of CDC-like Kinase 4 (ADP-Glo Assay) (AID 1771). Further: on the % scale 0 is the no-effect control and ±100 the full control effect; nearly all actives have a fitted effect of over 70% in size. In outline: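 Compounds are pin-transferred onto substrate mix (100 uM RS peptide, 1 uM ATP), then 25 nM Clk4 is added. After 1 hr at room temperature, ADP-Glo reagent runs 45 min, detection reagent 30 min, then luminescence is read.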
For experiment [3] the target is unchanged. Kind of experiment: qHTS Assay for Inhibitors of CDC-like Kinase 4 (ADP-FP Assay) (AID 1795). Further: on the % scale 0 is the no-effect control and ±100 the full control effect; nearly all actives have a fitted effect of over 60% in size. In outline: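 Recombinant human Clk4 (6.25 nM) phosphorylated RS repeat peptide (100 uM) with 1 uM ATP in Tris pH 7.5/MgCl2/EGTA/DTT/Triton buffer for one hour. ADP was quantified by Transcreener competitive fluorescence polarization against an ADP calibration curve.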

Experiment [4] deals with Vitamin D3 receptor (Homo sapiens) (UniProt P11473). The experiment in a line: qHTS for Inhibitors of the vitamin D receptor (VDR): Hit Validation in Primary Screen (AID 602199). Further: potency means the concentration at half of the fitted maximal effect. As to conditions: VDR-coactivator inhibition assay, qHTS confirmation. In short, it runs like this: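 Fluorescence polarization (Ex 620/Em 688 nm) of Alexa 647-SRC2-3 peptide with 800 nM VDR and 5 uM LG19078. Compounds at several concentrations, 2 h at room temperature.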

Experiment [5] has the same target. Kind of experiment: qHTS for Inhibitors of the vitamin D receptor (VDR): Hit Validation using a Fluorescein Assay (AID 602200). Further: potency means the concentration at half of the fitted maximal effect. The note with it: VDR-coactivator binding, fluorescein fluorescence polarization. In short, it runs like this:
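Fluorescence polarization: 1.5 uM VDR-LBD, 5 uM LG19078 and 5 nM fluorescein-labeled SRC2-3 peptide (final) with compounds, 2 h at room temperature. Read at Ex 495/Em 520 nm; peptide-only wells served as control.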

Experiment [6] has the same target. The experiment in a line: qHTS for Inhibitors of the vitamin D receptor (VDR): Hit Validation using a Beta-Lactamase Assay (AID 602202). Further: on the % scale 0 is the no-effect control and ±100 the full control effect. In short, it runs like this:
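Stably transfected HEK293 cells expressing VDR-GAL4 DNA-binding domain fusion with UAS-driven beta-lactamase reporter, activated by agonist LG190178; compounds incubated 18 h, then FRET beta-lactam substrate 2 h; cleaved substrate read at 447 nm emission.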

Experiment [7] is described as follows: qHTS for Inhibitors of the vitamin D receptor (VDR): Hit Validation using a Cytotoxicity Assay (AID 602204).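 Further: plate controls were DMSO for no effect and high-concentration cycloheximide for full effect; nearly all actives have a fitted effect of over 75% in size.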 In short, it runs like this: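 ATP luminescence, 30 min post-reagent. Exposure: 18 h. Seeding: 20,000 cells/well, 4 h prior to compound. Controls: cycloheximide, DMSO.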
A short description of experiment [8]: qHTS profiling of the MIPE4 collection as inhibitors of Plasmodium falciparum (3D7) proliferation (AID 743344; call rule not given here;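 further: scaled between DMSO vehicle wells and 0.29 µM artemisinin as full inhibition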). The note with it: P. falciparum 3D7 in erythrocytes, SYBR Green DNA fluorescence, 72 h; at 5.51 µM (top of the series) unless noted. In outline: (§1)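 Parasite DNA was quantified by SYBR Green I fluorescence (ex 485, em 535 nm) after overnight lysis in saponin/Triton buffer at room temperature. Cultures at 0.3% parasitemia and 2.5% hematocrit were first exposed to compound for 72 h at 37 C; signals were normalised to artemisinin (0.29 uM) and vehicle wells.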

Experiment [9] can be described thus: qHTS profiling of the MIPE4 collection as inhibitors of Plasmodium falciparum (DD2) proliferation (AID 743345; call rule not given here). As to conditions: P. falciparum Dd2 in erythrocytes, SYBR Green DNA, 72 h; at 5.51 µM (top of the series) unless noted. In short, it runs like this: as §1
Experiment [10] is described as follows: qHTS profiling of the MIPE4 collection as inhibitors of Plasmodium falciparum (DD2) proliferation (Rep 2) (AID 743346; call rule not given here). The note with it: P. falciparum Dd2 in erythrocytes, SYBR Green DNA, 72 h; at 5.51 µM (top of the series) unless noted. In short, it runs like this: as §1
Experiment [11] is described as follows: qHTS profiling of the MIPE4 collection as inhibitors of Plasmodium falciparum (HB3) proliferation (AID 743347; call rule not given here;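 further: plate controls were DMSO vehicle wells for no effect and artemisinin wells for full effect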). The note with it: P. falciparum HB3 in erythrocytes, SYBR Green DNA, 72 h; at 5.51 µM (top of the series) unless noted. In short, it runs like this:
as §1

Dual specificity protein kinase CLK4 (Homo sapiens), sequence (Q9HAZ1 whole entry, looked up): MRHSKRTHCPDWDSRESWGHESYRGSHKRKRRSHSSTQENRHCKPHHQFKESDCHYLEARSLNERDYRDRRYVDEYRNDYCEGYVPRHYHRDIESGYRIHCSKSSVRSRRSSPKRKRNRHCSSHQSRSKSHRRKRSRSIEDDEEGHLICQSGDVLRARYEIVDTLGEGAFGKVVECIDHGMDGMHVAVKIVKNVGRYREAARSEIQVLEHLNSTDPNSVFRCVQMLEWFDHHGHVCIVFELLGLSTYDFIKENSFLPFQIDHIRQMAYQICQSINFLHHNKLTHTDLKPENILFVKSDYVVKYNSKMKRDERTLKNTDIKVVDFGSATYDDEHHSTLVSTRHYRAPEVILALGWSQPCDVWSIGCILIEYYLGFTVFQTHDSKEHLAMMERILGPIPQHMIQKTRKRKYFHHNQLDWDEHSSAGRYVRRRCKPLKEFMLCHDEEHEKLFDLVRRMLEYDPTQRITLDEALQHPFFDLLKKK
Vitamin D3 receptor (Homo sapiens), sequence (P11473 whole entry, looked up): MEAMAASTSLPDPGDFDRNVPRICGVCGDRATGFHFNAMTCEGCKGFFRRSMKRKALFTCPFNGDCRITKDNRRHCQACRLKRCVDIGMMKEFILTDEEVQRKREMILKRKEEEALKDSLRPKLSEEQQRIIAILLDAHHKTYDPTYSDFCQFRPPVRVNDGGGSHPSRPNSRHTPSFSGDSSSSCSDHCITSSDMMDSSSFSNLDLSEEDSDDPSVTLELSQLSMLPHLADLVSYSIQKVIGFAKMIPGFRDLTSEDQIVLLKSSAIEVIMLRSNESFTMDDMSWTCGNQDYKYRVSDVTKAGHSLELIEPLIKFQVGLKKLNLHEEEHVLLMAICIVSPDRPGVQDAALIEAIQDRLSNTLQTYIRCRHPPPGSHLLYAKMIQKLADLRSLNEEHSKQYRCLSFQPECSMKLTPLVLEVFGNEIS

On to `CN1CCN(c2ncncc2-c2ccc(N(C)C)cc2)CC1`, for which the Potency entry in experiment [1], in [2] and in experiment [3] was “inactive” in each case.
As to `CCCCOc1ccc(CN2C(=O)C(=O)c3cc(Br)cc(C)c32)cc1OC`, the results for the Potency in [4] and in experiment [5] were 10 µM (active) and 8.91 µM (active), respectively. For the same compound, the Potency entry in experiment [6] was “inactive”. In experiment [7], the call was inactive.
`CC1CC2C3CCC4=CC(=O)C=C[C@@]4(C)[C@]3(F)C(O)C[C@]2(C)[C@]1(O)C(=O)CO` (stereo partly specified) displayed a parasite growth, % of DMSO control in experiment [8] of 31.9% [at 28.5 µM]. This compound returned a parasite growth remaining, % of DMSO control (lower = more inhibition) in [9] of 90.9% [at 28.5 µM]. The same compound gave a parasite growth, % of control (lower = inhibition) in experiment [10] of 44.9% [at 28.5 µM]. This compound registered a growth, % of control in experiment [11] of 11.4% [at 28.5 µM].
